This note sets out measurements from PubChem BioAssay.

In experiment [1] the target is PEG-3 (UniProt Q6IN02). Nature of the experiment: Peg3 promoter luciferase inhibitors, potency, dose response, cell-based, HeLa, CREF/GAPDH counter-screen panel (AID 624167). Conditions: CREF/GAPDH counter-screens; HeLa PEG-Prom luciferase reporter, overnight, run 1, dose range 1, at 100 µM (top of the series) unless noted. (In general: A counterscreen serves to expose hits that act by an unwanted route or on another target.)
PEG-3, sequence (Q6IN02 whole entry, looked up): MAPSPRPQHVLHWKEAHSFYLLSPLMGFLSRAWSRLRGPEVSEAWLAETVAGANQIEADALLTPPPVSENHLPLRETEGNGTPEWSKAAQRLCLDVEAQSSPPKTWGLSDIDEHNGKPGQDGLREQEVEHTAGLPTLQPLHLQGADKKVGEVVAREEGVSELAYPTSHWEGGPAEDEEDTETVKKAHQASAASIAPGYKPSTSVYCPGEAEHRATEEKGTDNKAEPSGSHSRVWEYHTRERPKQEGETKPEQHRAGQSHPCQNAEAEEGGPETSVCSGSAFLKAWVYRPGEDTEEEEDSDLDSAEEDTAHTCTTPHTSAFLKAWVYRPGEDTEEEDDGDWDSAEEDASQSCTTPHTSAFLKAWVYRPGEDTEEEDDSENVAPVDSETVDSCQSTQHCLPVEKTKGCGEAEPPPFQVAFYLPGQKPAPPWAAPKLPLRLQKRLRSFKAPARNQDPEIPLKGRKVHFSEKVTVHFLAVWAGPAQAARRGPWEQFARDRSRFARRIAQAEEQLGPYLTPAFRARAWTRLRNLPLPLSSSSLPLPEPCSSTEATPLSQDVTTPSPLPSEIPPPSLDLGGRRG

The target in experiment [2] is PEG-3 (UniProt Q6IN02). The description is as above. Conditions: CREF/GAPDH counter-screens; HeLa PEG-Prom luciferase reporter, overnight, run 2, dose range 1, at 100 µM (top of the series) unless noted; in the data active means activity above about 50%; inactive means the rest.
The nature of experiment [3]: inhibitors of PAF-induced NFkB signaling in CF airway cells, dose response, cell-based, uHTS hits, panel, cytotoxicity readout (AID 624344). Conditions: CF bronchial epithelial cells, PAF-induced NFkB reporter inhibition, with PAF, run 1; at 79 µM (top of the series) unless noted.
Test in experiment [4]: as above
Conditions: CF bronchial epithelial cells, PAF-induced NFkB reporter inhibition, with PAF, run 2; at 79 µM (top of the series) unless noted.

Experiment [5] concerns the target Tumor necrosis factor receptor superfamily member 10B (Homo sapiens) (UniProt O14763). Nature of the experiment: caspase-8 TRAIL sensitization, hit retest, confirmation, cell-based, NB7+caspase-8, with/without TRAIL, luminescence panel (AID 651596). To be noted: NB7 neuroblastoma + caspase-8, TRAIL sensitization, luminescence viability, with TRAIL, mean of runs, at 10 µM, stronger effect = higher value.

Test in experiment [6]: as above
Conditions: NB7 neuroblastoma + caspase-8, without TRAIL, luminescence viability, without TRAIL, mean of runs, at 10 µM.

Tumor necrosis factor receptor superfamily member 10B (Homo sapiens), sequence (O14763 whole entry, looked up): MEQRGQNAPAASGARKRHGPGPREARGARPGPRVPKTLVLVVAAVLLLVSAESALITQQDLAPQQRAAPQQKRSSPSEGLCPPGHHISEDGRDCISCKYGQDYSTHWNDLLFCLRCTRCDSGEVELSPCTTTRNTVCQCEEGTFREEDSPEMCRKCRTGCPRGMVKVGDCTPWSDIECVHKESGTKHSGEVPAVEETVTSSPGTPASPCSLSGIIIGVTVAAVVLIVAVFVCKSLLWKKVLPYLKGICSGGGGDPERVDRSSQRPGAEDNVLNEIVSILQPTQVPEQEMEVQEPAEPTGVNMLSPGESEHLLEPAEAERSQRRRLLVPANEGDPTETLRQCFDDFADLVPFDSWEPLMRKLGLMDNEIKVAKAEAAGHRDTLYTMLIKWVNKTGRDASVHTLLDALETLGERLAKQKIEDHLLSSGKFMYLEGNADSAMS

Usually inhibition stands for the relative decrease from the control value, in per cent. As to `Cc1cnc(NC(=O)C2CC(=O)N(c3cccc(Cl)c3)C2)s1` (configuration not stated), the inhibition in experiment [1] came out at 97.7%; in experiment [2], 87.8%; in experiment [3], 94.9%; in experiment [4] it was 116%.

For `COCCn1c(C)cc(C2=NNC(=NC3CC3)SC2)c1C`, the inhibition came out at 99.2% in experiment [1] and 101% in experiment [2]. Further, the activity in experiment [5] was 91.5%; in experiment [6], 90.3%.

Regarding `O=C(CCl)N1N=C(c2ccco2)CC1c1cccs1` (configuration not stated), the inhibition in experiment [1] was found to be 101%; in experiment [2], 99.3%. The figures for the activity in experiment [5] and in experiment [6] were 98.5% and 97.8%, respectively.

Regarding `Cc1cc(C)c2sc(N(CCCN(C)C)C(=O)c3ccc(S(=O)(=O)N(C)C4CCCCC4)cc3)nc2c1`, the inhibition in experiment [1] came to 98.8%; in experiment [2], 101%. The activity in experiment [5] stood at 17.8%; in experiment [6] it was 4.92%.

With `CCCc1cc(-c2[nH]ncc2-c2ccc3c(c2)OCCCO3)c(O)cc1O`, the inhibition worked out at 108% in experiment [3] and 102% in experiment [4].

As for `CC1CCCCN1S(=O)(=O)c1ccc(C(=O)N(CCCN(C)C)c2nc3ccc(Br)cc3s2)cc1` (configuration not stated), the inhibition in experiment [1] and in experiment [2] was 102% in each case. Moreover, the activity in experiment [5] is 22.4%; in experiment [6] it was 17.7%.

On to `CCN1CCN(c2ccc(S(=O)(=O)N3CCOCC3)cc2NC(=O)/C=C/c2ccc([N+](=O)[O-])cc2)CC1`, for which the inhibition in experiment [1] came to 100%; in experiment [2], 89.1%. Besides, the activity in experiment [5] came out at 50.9%; in experiment [6], 62.1%.

Consider `COC(=O)C1=C(C)N(Cc2ccccc2)C(=NCCc2c[nH]c3ccccc23)N[C@H]1c1cccc(C(F)(F)F)c1`, for which the results for the inhibition in experiment [1] and in experiment [2] were 101% and 99.9%, respectively. Besides, the figures for the activity in experiment [5] and in experiment [6] were 17.3% and 44.5%, respectively.

On to `CCCC1/C(=N/O)CC(c2ccccc2)NC1c1ccccc1` (configuration not stated), for which the inhibition in experiment [3] came to 106%; in experiment [4], 98.7%.

For the compound `c1ccc(-c2nc3nonc3nc2-c2ccccc2)cc1`, the figures for the inhibition in experiment [3] and in experiment [4] were 102% and 109%, respectively.

On to `Cc1ccc(C(=O)NCCc2cccs2)cc1`, for which the inhibition in experiment [1] was 92.3%; in experiment [2] it was 49.8%. The activity in experiment [5] was found to be 76.6%; in experiment [6] it was 75.8%.

With `C[C@@H]1CN([C@H](C)CO)C(=O)c2cc(NC(=O)Nc3ccc(C(F)(F)F)cc3)ccc2O[C@H]1CN(C)S(=O)(=O)c1ccccc1`, the inhibition in experiment [3] amounted to 92%; in experiment [4], 110%.

For `c1cncc(-c2ccc3ncnc(NCc4ccc5c(c4)OCO5)c3c2)c1`, the results for the inhibition in experiment [3] and in experiment [4] were 112% and 101%, respectively.

`CCCCCCc1cc2cc(C(=O)Nc3ccccc3OC)c(=O)oc2cc1O`: the values for the inhibition in experiment [3] and in experiment [4] were 2.45% and 66.2%, respectively.

With `COc1ccccc1N(C(=O)CCl)c1cn(C(C)=O)c2ccccc12`, the figures for the inhibition in experiment [1] and in experiment [2] were 98.1% and 102%, respectively. Besides, the activity in experiment [5] was 99.5%; in experiment [6], 98.3%.

For `CS(=O)(=O)Nc1ccc(-c2cnc3cccnn23)cc1`, the inhibition was determined as 95.8% in experiment [3] and 102% in experiment [4].

Take `Cc1ccc(N(Cc2cc(=O)[nH]c3ccccc23)C(=O)CCl)c(C)c1`: the values for the inhibition in experiment [1] and in experiment [2] were 101% and 99.2%, respectively. Further, the activity in experiment [5] was determined as 96.8%; in experiment [6] it was 96.5%.

Take `COC(=O)c1c(NC(=O)c2ccc([N+](=O)[O-])o2)sc2c1CCN(C(C)C)C2`: the figures for the inhibition in experiment [1] and in experiment [2] were 95% and 99.1%, respectively. For the same compound, the activity amounted to 46.9% in experiment [5] and 88.7% in experiment [6].

For the compound `O=C(Nc1ccccc1)NN(C(=O)CCl)c1ccccc1`, the inhibition amounted to 102% in experiment [1] and 101% in experiment [2]. For the same compound, the activity in experiment [5] and in experiment [6] was 98.3% each time.

Turning to `CCOc1cccc2sc(N(CCCN(C)C)C(=O)c3ccc(S(=O)(=O)N(C)Cc4ccccc4)cc3)nc12`, the results for the inhibition in experiment [1] and in experiment [2] were 99.3% and 101%, respectively. In addition, the activity in experiment [5] was 28.6%; in experiment [6], -0.65%.

On to `Cc1noc(-c2ccc(Cl)cc2)c1C(=O)O/N=C(\N)c1ccc(C(C)(C)C)cc1`, for which the inhibition is 99.2% in experiment [1] and 101% in experiment [2]. Further, the activity in experiment [5] was 99.3%; in experiment [6], 97.5%.

For `CC1=C(C(=O)OCc2ccc3c(c2)OCO3)C(c2cccc([N+](=O)[O-])c2)NC(=O)N1` (configuration not stated), the inhibition in experiment [3] is 79.1%; in experiment [4], 92.2% [at 19.8 µM].

For the compound `CCOc1ccc(Nc2ncnc3ccc([N+](=O)[O-])cc23)cc1`, the inhibition is 102% in experiment [3] and 107% in experiment [4].

For `O=C1NC(=S)N/C1=C/c1cccnc1`, the inhibition in experiment [3] is 97.5%; in experiment [4], 103%.

Consider `Cc1cc(C(=O)COC(=O)c2ccccc2Br)c(C)n1CC1CCCO1` (configuration not stated), for which the values for the inhibition in experiment [1] and in experiment [2] were 95.8% and 85.4%, respectively. Besides, the results for the activity in experiment [5] and in experiment [6] were 68.1% and 74.3%, respectively.

As to `COCCNc1nc(Oc2cncc(Cl)c2)c2sccc2n1`, the inhibition came to 100% in experiment [3] and 115% in experiment [4].

On to `O=C(c1cncc(Br)c1)N1CCc2ccccc2C1`, for which the inhibition stood at 92.5% in experiment [3] and 80.2% in experiment [4].

As for `CC[C@@H](C(=O)[C@@H](C)[C@@H](O)[C@H](C)[C@@H]1O[C@@H]([C@@H](CC)C(=O)O)CC[C@@H]1C)[C@H]1O[C@]2(C=C[C@@H](O)[C@]3(CC[C@@](C)([C@H]4CC[C@](O)(CC)[C@H](C)O4)O3)O2)[C@H](C)C[C@@H]1C`, the inhibition in experiment [3] was determined as 117%; in experiment [4], 107%.

Take `O=C(CCl)Nc1cccc(-c2cnc3ccccc3n2)c1`: the inhibition was 101% in experiment [1] and 98.6% in experiment [2]. Also, the activity is 99.3% in experiment [5] and 99.2% in experiment [6].

As to `O=C(Oc1cc2oc(=O)cc(-c3ccccc3)c2cc1Cl)C1CCCCC1`, the inhibition in experiment [3] was determined as 113%; in experiment [4], 105%.

On to `Cc1ccc(Sc2c(C=O)c3ccccc3n2C)cc1`, for which the inhibition in experiment [3] was 105%; in experiment [4], 104%.

On to `CCOC(=O)c1c(C)[nH]c(C(=O)OCC(=O)Nc2sccc2C(N)=O)c1C`, for which the inhibition in experiment [1] was found to be 76.2%; in experiment [2], 101%. For the same compound, the activity in experiment [5] was 69.8%; in experiment [6], 62.2%.

`Cc1ccc2sc(N(CCCN(C)C)C(=O)c3ccc(S(=O)(=O)N4CCc5ccccc5C4)cc3)nc2c1C`: the inhibition in experiment [1] worked out at 82.2%; in experiment [2] it was 74.5%. In addition, the values for the activity in experiment [5] and in experiment [6] were 75% and 87%, respectively.

Regarding `CCCC(=O)N1CCCC(c2cc(C(=O)Nc3ccccc3)no2)C1` (configuration not stated), the values for the inhibition in experiment [1] and in experiment [2] were 85.5% and 90.8%, respectively. Also, the activity came to 52.6% in experiment [5] and 37.5% in experiment [6].

On to `Brc1ccc2ncnc(NCc3ccco3)c2c1`, for which the inhibition in experiment [3] amounted to 109%; in experiment [4] it was 105%.

For `CC1(C)Oc2cc3oc(-c4cc(O)cc(O)c4)cc3cc2CC1O` (configuration not stated), the inhibition in experiment [1] stood at 93.6%; in experiment [2] it was 94.6%. The activity in experiment [5] worked out at 81.8%; in experiment [6] it was 75.9%.

On to `Cc1nn(C(C)(C)C)c(C)c1/C=N/OC(=O)Nc1ccc(Cl)cc1`, for which the inhibition in experiment [1] was 98.8%; in experiment [2] it was 98.3%. Also, the activity is 94.2% in experiment [5] and 91.5% in experiment [6].

Regarding `Cc1cccc(-n2ncc3c(N(C)C4CCCCC4)ncnc32)c1`, the results for the inhibition in experiment [1] and in experiment [2] were 89% and 91.4%, respectively. Also, the activity in experiment [5] was found to be 89.4%; in experiment [6] it was 88%.

Regarding `CCOC(=O)C1=C(CC)Nc2ccccc2N=C1NC(=O)c1oc2ccccc2c1C`, the inhibition in experiment [3] is 111%; in experiment [4], 91.5%.

Consider `CC(C)(C)C(=O)Nc1cc2nn(-c3ccccc3)nc2cc1Cl`, for which the inhibition in experiment [1] came to 92.3%; in experiment [2], 90.1%. In addition, the figures for the activity in experiment [5] and in experiment [6] were 98.2% and 97.7%, respectively.

On to `CC1CCc2c(sc3ncnc(N4CCOCC4)c23)C1` (configuration not stated), for which the results for the inhibition in experiment [3] and in experiment [4] were 114% and 101%, respectively.

Turning to `Cc1ccc(S(=O)(=O)n2cc(-c3ccccc3)c3ccccc32)cc1`, the inhibition is 114% in experiment [3] and 108% in experiment [4].

With `O=C(Nc1ccc([N+](=O)[O-])cc1)Nc1ccc(Cl)cc1F`, the values for the inhibition in experiment [3] and in experiment [4] were 109% and 101%, respectively.
